Data published in PubChem BioAssay (NCATS).
Inconclusive results are not listed. Calls of active or inactive are those of the source. Calls follow the shape of the dose curve; as a rule, active = well fitted curve in the direction sought with a large enough effect; inconclusive = small, poorly fitted or top-dose-only effect, or another doubt; inactive = no such curve, though single readings can be large; an effect the other way counts as inactive or inconclusive.

Target: Aldehyde dehydrogenase, mitochondrial (Homo sapiens) (UniProt P05091)
Assay: qHTS for Inhibitors of the Aldehyde Dehydrogenase Family (ALDH2) Primary screen (AID 2061308);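 also: plate controls were vehicle for no effect and reference inhibitor for full effect; nearly all actives have a fitted effect of over 55% in size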
Conditions: ALDH2 enzyme inhibition qHTS, 1536-well; series mostly up to 56 µM; activity change, negative = inhibition: at the top concentration

Row | Structure (SMILES) | activity change, negative = inhibition
1 | COC(=O)C12C(=O)C(C)(O)C(=O)C1(C)C(C)=CC1C34CCC(OC3=O)C(C)(CO)C4CCC12C (centres undefined) | -4.26% [at 28 µM] (inactive)
2 | CC(O)(c1ccccc1)C(Cc1ccc(Cl)cc1)n1cncn1 (centres undefined) | -3.55% (inactive)
3 | Cc1ccc(Cn2nc(C(=O)N[C@@H]3C(C)(C)[C@@H]4CC[C@@]3(C)C4)cc2-c2ccc(Cl)c(C)c2)cc1 | -4.28% (inactive)
4 | c1ccc([C@@H]2C[C@H]2NC2CCNCC2)cc1 | -26.2% (inactive)
5 | CO/C1=C\C(C)=C\[C@@H](C)[C@@H](O)[C@@H](C)C/C(C)=C/C=C/[C@H](OC)[C@@H]([C@@H](C)[C@@H](O)[C@H](C)[C@@]2(O)C[C@@H](O)[C@H](C)[C@@H](C(C)C)O2)OC1=O | 5.37% [at 16.9 µM] (inactive)
6 | N#CC(OC1OC(COC2OC(CO)C(O)C(O)C2O)C(O)C(O)C1O)c1ccccc1 (centres undefined) | 1.77% [at 28 µM] (inactive)
7 | CCC1CN2CCc3cc(OC)c(OC)cc3C2CC1CC1=NCCc2cc(O)c(OC)cc21 (centres undefined) | -7.18% [at 28 µM] (inactive)
8 | COC1C=CC23c4cc5c(cc4COC2(O)CN(C)C3C1)OCO5 (centres undefined) | 12.3% (inactive)
9 | C[C@]12CC[C@H](O)CC1=CC[C@@H]1C2CC[C@]2(C)[C@@H](C3=CC(=O)OC3)CC[C@]12O (some centres undefined) | -2.48% (inactive)
10 | Clc1ccc([C@]23CNC[C@H]2C3)cc1Cl | -22.7% (inactive)

Target: Retinaldehyde dehydrogenase 3 (Homo sapiens) (UniProt P47895)
Assay: qHTS for Inhibitors of the Aldehyde Dehydrogenase Family (ALDH1A3) Primary screen (AID 2061315);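 also: plate controls were DMSO vehicle for no effect and reference inhibitor for full effect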
Conditions: ALDH inhibition qHTS; series mostly up to 56 µM; activity change, negative = inhibition: at the top concentration

Row | Structure (SMILES) | activity change, negative = inhibition
11 | O=C(N[C@H]1CN2CCC1CC2)c1cc2cccc(Cl)c2s1 | 0.165% (inactive)
12 | C/C=C(\C)C(=O)OC1CC2C(CC=C3CC(OC4CC(OC)C(OC5CC(OC)C(OC6OC(C)C(OC7OC(CO)C(O)C(O)C7O)C(OC)C6O)C(C)O5)C(C)O4)CCC32C)C2(O)CCC(C(C)=O)C12C (centres undefined) | 5.72% [at 16.9 µM] (inactive)
13 | C=C(C)C(=O)O[C@H]1[C@@H]2[C@H](C)C(=O)O[C@@H]2C[C@@H](C)[C@@H]2C=CC(=O)[C@]21C | -4.19% (inactive)
14 | CCN1C[C@]2(COC)[C@H](O)C[C@H](OC)[C@]34[C@@H]5C[C@]6(O)[C@H](OC(=O)c7ccccc7)[C@@H]5[C@@](O)([C@H]([C@H](OC)[C@H]23)[C@@H]14)[C@@H](O)[C@@H]6OC | 7% (inactive)
15 | COCC(C(=O)OC1CC2CCC(C1)N2C)c1ccccc1 (centres undefined) | -1.29% (inactive)
16 | CC1=CC2/C=C(\C)CCC(O)C3OC(C)(C)OC3CC(=O)OC23C(=O)NC(CC(C)C)C3C1C (centres undefined) | 3.96% [at 28 µM] (inactive)
17 | CC(C)(C)NC[C@H](O)c1ccc(O)cc1Cl | -9.01% (inactive)
18 | C[C@H]1C(=O)O[C@H]2[C@H](O)[C@]34C5OC(=O)[C@]3(O[C@@H]3OC(=O)[C@H](O)C34[C@H](C(C)(C)C)[C@H]5O)C12O (some centres undefined) | 6.83% [at 28 µM] (inactive)
19 | CO[C@@H]1[C@@H](O)[C@@H](O[C@H]2CC[C@]3(C=O)C4CC[C@]5(C)[C@@H](C6=CC(=O)OC6)CC[C@]5(O)[C@@H]4CC[C@H]3C2)O[C@@H](C)[C@H]1O[C@@H]1O[C@H](CO[C@@H]2O[C@H](CO)[C@@H](O)[C@H](O)[C@H]2O)[C@@H](O)[C@H](O)[C@H]1O (some centres undefined) | -23.4% [at 16.9 µM] (inactive)
20 | C[C@H]1O[C@@H](O[C@H]2[C@@H](O)C[C@H](O[C@H]3[C@@H](O)C[C@H](O[C@H]4CC[C@@]5(C)[C@H](CC[C@@H]6[C@@H]5CC[C@]5(C)[C@@H](C7=CC(=O)OC7)CC[C@]65O)C4)O[C@@H]3C)O[C@@H]2C)C[C@H](O)[C@@H]1O | 14.5% [at 16.9 µM] (inactive)
21 | CCCCOC(=O)c1ccnc2cc(C(OCCN3CCCCC3)c3ccccc3Cl)sc12 (centres undefined) | -6.52% (inactive)
22 | C=CC(C)(C)C12C=C(O)C(=O)N3/C(=C\c4cnc[nH]4)C(=O)NC31N(OC)c1ccccc12 (centres undefined) | 41.3% [at 28 µM] (inactive)
23 | CC1=CC(=O)[C@@H](O)[C@@]2(C)C1C[C@H]1OC(=O)[C@H](O)[C@@]3(O)[C@@H](C)[C@@H](O)[C@H](O)C2[C@@]13C (some centres undefined) | -25.4% (inactive)
24 | CN1CCc2cc3c(cc2[C@H]1[C@@H]1OC(=O)c2c1ccc1c2OCO1)OCO3 | 2.49% (inactive)
25 | C[C@]12CCC(=O)C=C1CC[C@@H]1[C@@H]2[C@@H](O)C[C@]2(C)C(=O)CC[C@@H]12 | -7% (inactive)
26 | CCCCCn1cc(C(=O)c2cccc3ccccc23)c2ccccc21 | -6.14% (inactive)
27 | CCC1C2CC3C4N(C)c5ccccc5C45CC(C2C5O)N3C1O (centres undefined) | -26.4% (inactive)
28 | C[N@@+]1(CC2CC2)CC[C@]23c4c5ccc(O)c4O[C@H]2C(=O)CC[C@@]3(O)[C@H]1C5 | -7.7% (inactive)
29 | C[C@@H]1C(=O)O[C@H]2[C@H](O)[C@@]34[C@@H]5OC(=O)[C@@]3(O[C@@H]3OC(=O)[C@@H](O)[C@@]34[C@H](C(C)(C)C)[C@H]5O)[C@@]12O | 11.4% [at 28 µM] (inactive)
30 | CC(C)(C)[C@]1(O)C[C@@H]2OC(=O)C[C@@]23C(=O)O[C@@H]2OC(=O)[C@@H](O)[C@]213 | -11.9% (inactive)

Row | Structure (SMILES) | activity change, negative = inhibition
31 | C/C=C(\C)C(O)C(C)/C=C(C)/C=C/C/C(C)=C/Cc1nc(OC)c(OC)c(O[C@@H]2O[C@@H](C)[C@H](O)[C@@H](O)[C@H]2O)c1C (some centres undefined) | -15.8% [at 28 µM] (inactive)
32 | CCOC(=O)c1ncn2c1CN(C)C(=O)c1c(I)cccc1-2 | -16.8% (inactive)
33 | CC1=CC2/C=C(\C)CCCC(O)/C=C/C(=O)OC23C(=O)NC(CC(C)C)C3C1C (centres undefined) | 0.745% (inactive)
34 | CC12CCC3C(CCC4(O)CC(O)CCC34C=O)C1(O)CCC2C1=CC(=O)OC1 (centres undefined) | -14.6% (inactive)
35 | C[C@]12CC[C@H](O)C[C@@H]1CC[C@@H]1[C@@H]2CC[C@]2(C)C(=O)CC[C@@H]12 | -1.01% (inactive)
36 | CC(=O)OC[C@]12C[C@H](OC(=O)CC(C)C)C(C)=C[C@H]1O[C@@H]1[C@H](O)C[C@@]2(C)[C@]12CO2 | 3.53% [at 28 µM] (inactive)
37 | C=CC(C)(C)c1[nH]c2cccc3c2c1C[C@@H]1[C@@H]3[C@@H](OC(C)=O)[C@H](C)CN1C | -1.9% (inactive)
38 | C=C(CO)C(=O)O[C@H]1C/C(C)=C/CC/C(CO)=C/[C@H]2OC(=O)C(=C)[C@H]12 | 8.04% (inactive)
39 | CCC1NC(=O)C2C(Cl)C(Cl)CN2C(=O)C(C(C)O)NC(=O)CC(c2ccccc2)NC(=O)C(CO)NC1=O (centres undefined) | -14.3% [at 16.9 µM] (inactive)
40 | COC(=O)C12C(=O)C(C)(O)C(=O)C1(C)C(C)=CC1C34CCC(OC3=O)C(C)(CO)C4CCC12C (centres undefined) | -6.2% [at 28 µM] (inactive)
41 | CC(O)(c1ccccc1)C(Cc1ccc(Cl)cc1)n1cncn1 (centres undefined) | -0.529% (inactive)
42 | Cc1ccc(Cn2nc(C(=O)N[C@@H]3C(C)(C)[C@@H]4CC[C@@]3(C)C4)cc2-c2ccc(Cl)c(C)c2)cc1 | -5.83% (inactive)
43 | c1ccc([C@@H]2C[C@H]2NC2CCNCC2)cc1 | -13.3% (inactive)
44 | CO/C1=C\C(C)=C\[C@@H](C)[C@@H](O)[C@@H](C)C/C(C)=C/C=C/[C@H](OC)[C@@H]([C@@H](C)[C@@H](O)[C@H](C)[C@@]2(O)C[C@@H](O)[C@H](C)[C@@H](C(C)C)O2)OC1=O | 4.87% [at 16.9 µM] (inactive)
45 | N#CC(OC1OC(COC2OC(CO)C(O)C(O)C2O)C(O)C(O)C1O)c1ccccc1 (centres undefined) | 2.48% [at 28 µM] (inactive)
46 | CCC1CN2CCc3cc(OC)c(OC)cc3C2CC1CC1=NCCc2cc(O)c(OC)cc21 (centres undefined) | -15.1% [at 28 µM] (inactive)
47 | COC1C=CC23c4cc5c(cc4COC2(O)CN(C)C3C1)OCO5 (centres undefined) | 10.3% (inactive)
48 | C[C@]12CC[C@H](O)CC1=CC[C@@H]1C2CC[C@]2(C)[C@@H](C3=CC(=O)OC3)CC[C@]12O (some centres undefined) | 0.0866% (inactive)
49 | Clc1ccc([C@]23CNC[C@H]2C3)cc1Cl | -20.8% (inactive)
